The whole screen tested about 290,000 compounds, of which about 400 (0.14%) were called active. Only a selection was taken, and actives are over-represented in it overall. A number with no mark means an inactive call. No stated cut-off is given here; in the data, active means inhibition above about 12%; inactive means the rest.
What follows are compounds tested against Replicase polyprotein 1ab (Severe acute respiratory syndrome coronavirus) (UniProt P0C6X7) (assay: SARS-CoV 3CLpro protease inhibitors, primary screen, biochemical, quenched FRET (AID 1706)). Conditions: recombinant SARS-CoV 3CLpro, quenched FRET peptide cleavage; at 6 µM; hits give high values.

SMILES | inhibition
CC(=O)c1c(C)n(C(C)C)c2ccc(O)cc12 | -1.9%
O=C(O)c1ccccc1CSc1nc2ccccc2s1 | 9.25%
COc1ccc(C(=O)NC(=S)N2CCNC(=O)C2CC(=O)OC(C)C)cc1 (stereo not drawn) | 0.58%
Cc1coc2c1c(C)cc1oc(=O)c(CC(=O)NCC(=O)N[C@H](C(=O)O)C(C)C)c(C)c12 | 2.83%
CN(Cc1ccccc1)C(=O)c1cccc(C(=O)N(C)Cc2ccccc2)c1 | -1.52%
CCCc1nnc(NC(=O)CCC(=O)NC2CC2)s1 | -2.59%
C=C(C)COc1ccc(-c2n[nH]c(C)c2-c2ccccc2OC)c(O)c1 | 11.1%
CN1CN(C)c2ccc([N+](=O)[O-])c3cccc1c23 | 2.09%
CCSCc1nc(N)nc(NCCc2ccccc2)n1 | 1.32%
Cc1ccc(OCC(=O)Nc2cccc3c2CCCC3)cc1C | -0.37%
O=C(c1cc(=O)c2ccccc2o1)N1CCN(c2ccccc2)CC1 | 13.7% (active)
Cn1c(=O)c(=O)n(C)c2cc(S(=O)(=O)CCC(=O)N3CCCCC3)ccc21 | -7.51%
CCOc1ccc(OCc2cccc(C(=O)N(CC)CC)c2)cc1 | -3.35%
COc1ccc(N2CC(C(=O)NCCS(=O)(=O)N3CCN(c4ccccc4)CC3)CC2=O)cc1 (stereo not drawn) | 0.28%
CC(=O)N1CCSc2ccc(S(=O)(=O)N3CCC(C)CC3)cc21 | 0.66%
O=S(=O)(Nc1ccccc1)c1ccc(NS(=O)(=O)c2cccs2)cc1 | 2.66%
O=C(NCCCN1CCCCC1)C1CC(=O)N(CCc2ccccc2)C1 (stereo not drawn) | -1.63%
CC(=O)N1CCN(C(=O)C2(NC(=O)Nc3ccc(C)cc3)CCCCC2)CC1 | -11.2%
COc1ccc(/C=C(\C#N)c2c[nH]c3ccccc23)cc1 | 14.6% (active)
C[C@@]12C(=O)N(c3cccc(Br)c3)C(=O)N1[C@H](c1ccc(Cl)cc1)[C@@H]1C(=O)N(C3CCCCC3)C(=O)[C@@H]12 | 32.5% (active)
COc1ccc(C(C(=O)NCC2CCCO2)N(C(=O)Cn2nnc3ccccc32)c2ccc(NC(C)=O)cc2)cc1OC (stereo not drawn) | 11.5%
Cc1cc(C)cc(NS(=O)(=O)Cc2ccccc2)c1 | -7.45%

SMILES | inhibition
O=C(Cc1ccccc1F)NC1CCSc2ccccc21 (stereo not drawn) | -4.7%
CN1C(CC(=O)Nc2ccc(Br)cc2)c2ccccc2CC1(C)C (stereo not drawn) | 0.03%
COc1ccc(S(=O)(=O)c2c[nH]c(=S)[nH]c2=O)cc1Cl | -1.78%
CCNS(=O)(=O)c1ccc(NC(=O)Nc2cccc(C(F)(F)F)c2)cc1 | -1.22%
Clc1ccc(Cc2nn3c(-c4ccncc4)nnc3s2)cc1 | 2.77%
CN(C)/N=C/c1cn(-c2ccccc2)nc1-c1cccnc1 | 9.07%
O=C1CCCCN1CCCC(=O)N1CCCC(Nc2ccc(F)cc2)C1 (stereo not drawn) | -2.27%
Cc1cc(C)nc(NS(=O)(=O)c2ccc(N/C=C\C(=O)c3cccs3)cc2)n1 | 6.43%
O=C(Nc1ccc(S(=O)(=O)NCC2CCCO2)cc1)c1ccc(F)cc1 (stereo not drawn) | -0.56%
COc1ccc(/C=C2\SC(=O)N(CCC(=O)NCCCn3ccnc3)C2=O)cc1 | -3.79%
COC(=O)c1ccc2c(=O)n(CCN3CCOCC3)c(SCC(=O)Nc3cccc(OC)c3)nc2c1 | -4.67%
Cc1ccc(CS(=O)Cc2ccc(C(=O)N3CCOCC3)o2)cc1 (stereo not drawn) | -1.35%
COc1cccc(NC(=O)CN2CCN(CC(=O)Nc3ccccc3Cl)CC2)c1 | -3.69%
CC(C)Nc1ccc(-n2nc3ccccc3[n+]2[O-])cc1 | -2.9%
Cc1ccc2c(c1)C1CN(C)CCC1N2S(=O)(=O)c1ccc(Oc2ccc([N+](=O)[O-])cc2)cc1 (stereo not drawn) | 0.21%
O=C(Nc1ccc(Cl)c(Cl)c1)c1ccccc1NC(=O)C1CC=CCC1C(=O)O (stereo not drawn) | 4.04%
CCOC(=O)c1cc(C(=O)Nc2ccc(S(=O)(=O)Nc3ccc(OC)cc3)cc2)nn1C | -1.42%
CCC(=O)c1cn(CCOc2ccccc2OC)c2ccccc12 | 1.13%
CCN1CCN(C(=O)Cn2nc(C)n3c(cc4c(OC)cccc43)c2=O)CC1 | -4.38%
Cc1ccc(CNC(=O)CCNC(=O)Cn2ccc3ccccc3c2=O)cc1 | 3.36%
COc1cccc(Cn2cc(/C=N/NC(=O)c3cc(O)cc(O)c3)c3ccccc32)c1 | 6.16%
CC(Oc1ccccc1)C(=O)Nc1c2c(nn1-c1ccccc1)CS(=O)C2 (stereo not drawn) | -1.62%

SMILES | inhibition
COc1ccc(-c2nn(-c3ccccc3)cc2/C=C\C(=O)Nc2ccc(C(=O)O)cc2)cc1 | 7.15%
CCOC(=O)C1CCCN(CCSc2ccc(C)cc2)C1 (stereo not drawn) | -2.08%
COc1cc(NS(=O)(=O)c2ccc(NC(=S)NC(=O)c3ccc(Br)cc3)cc2)ncn1 | -2.77%
CC(C)c1ccc(N(C(=O)c2ccco2)C(C(=O)NC2CCCC2)c2cccnc2)cc1 (stereo not drawn) | 50.8% (active)
COc1cccc(CNS(=O)(=O)c2cc3c(cc2C)n(C)c(=O)c(=O)n3C)c1 | 3.5%
COc1ccccc1CNC(=O)C1CCN(S(=O)(=O)c2ccc3c(c2)OCCO3)CC1 | 0.14%
O=C(CN1CCC(NC(=O)Nc2ccccc2)CC1)Nc1cccc([N+](=O)[O-])c1 | -2.45%
C[C@H](NC(=O)C1CC(=O)N(c2ccc3c(c2)OCCO3)C1)C(=O)N1CCC(C(=O)O)CC1 (stereo partly drawn) | 2.21%
COc1cccc(-c2noc(C3CCCN(C(=O)c4ccc(F)cc4)C3)n2)c1 (stereo not drawn) | 2.89%
O=C1CCC(=O)N(c2ccccc2)N1 | 2.8%
Cc1cccc(C(=O)Nc2nnc(Cc3c[nH]c4ccccc34)s2)c1 | 13.4% (active)
Cc1cc(C)cc(C(=O)NCCN2CCOCC2)c1 | -2.25%
COc1ccc(C(=O)NCCCN2CCOCC2)cc1Br | 0.44%
O=C(COC(=O)CCCNC(=O)c1ccc(Cl)cc1)Nc1cc(Cl)ccc1Cl | -4.18%
CN(C(=O)CCNC(=O)Cn1ccc2ccccc2c1=O)c1ccc(Br)cc1 | 1.62%
COc1ccccc1N1CCN(C(=O)c2cc(=O)c3cc(C)ccc3o2)CC1 | -1.99%
Cc1cccc(-c2noc(CCC(=O)NC3CCCC3)n2)c1 | -2.1%
COc1cc2c(cc1OC)CN(C(=O)c1cc(=O)c3ccccc3o1)CC2 | -3.13%
CCc1nnc(NC(=O)[C@@H](NC(=O)c2cccc(C)c2)C(C)C)s1 | 4.69%
O=C(NCc1ccc(F)cc1)C1CCN(C(=O)Nc2ccc(F)cc2)CC1 | 5.05%
O=Cc1cn(Cc2ccccc2)nc1-c1cccnc1 | 39.5% (active)
O=C(NCCc1ccc(Cl)cc1)c1cccc(N2CCCC2=O)c1 | 3.05%

SMILES | inhibition
O=C1c2ccccc2C(=O)N1CCOc1ccc(F)cc1 | -2.34%
C=C(C)COc1ccc(-c2n[nH]c(C)c2-c2ccccc2)c(O)c1 | 14.1% (active)
COc1ccc(C(=O)NCCSc2ccccc2C)cc1 | 6.37%
CN(CC(=O)N1CCN(c2ccccc2)CC1)S(=O)(=O)c1cccs1 | 2.74%
O=c1cc(-c2ccccc2)nc(N2CCCCC2)[nH]1 | 3.63%
COc1ccc2cc(CCl)c(Cl)nc2c1 | -3.78%
Cc1ccc(CS(=O)(=O)CCC(=O)NCc2ccc(F)cc2)cc1 | -1.28%
O=C(NC1CCC(O)CC1)c1ccccc1OCc1ccc(F)cc1 (stereo not drawn) | 0.54%
CC(c1cccnc1)N(CCN(C)C)C(=O)Nc1ccc(Cl)c(Cl)c1 (stereo not drawn) | 2.29%
CS(=O)(=O)N(CC(=O)N1CCOCC1)c1cccc(Cl)c1Cl | 10.7%
Cc1cc(-c2ccc(S(=O)(=O)N3CCN(c4cccc(C(F)(F)F)c4)CC3)s2)on1 | 10.1%
COc1cccc(N(C(=O)CNC(=O)c2ccco2)C(C(=O)NC2CCCCC2)c2cccnc2)c1 (stereo not drawn) | 0.2%
COc1ccc(C(CNC(=O)c2cc3c(s2)CCCC3)N2CCOCC2)cc1 (stereo not drawn) | 0.58%
Cc1ccc(S(=O)(=O)N(CC(=O)NCc2ccco2)c2ccccc2C)cc1 | -1.63%
O=c1[nH]c(/C=C\c2cccc(C(F)(F)F)c2)nc(O)c1[N+](=O)[O-] | -0.63%
CC(C)NC(=O)COCc1cc(-c2ccc3c(c2)OCO3)on1 | 3.95%
Cc1ccc(S(=O)(=O)N[C@@H](Cc2ccccc2)C(=O)N2CCC(C(=O)N[C@H](C(=O)O)C(C)O)CC2)cc1 (stereo partly drawn) | -4.09%
COc1ccc(CNC(=O)c2cc(=O)c3c(C)cc(C)cc3o2)cc1 | 6.16%
CC(C)c1c(C(=O)N/N=C/c2ccc(-c3ccccc3)cc2)nnn1-c1nonc1N | 1.56%
O=C(O)c1ccc(NC(=O)c2cn(-c3ccccc3)nc2-c2ccc(Cl)cc2)cc1 | 12.7% (active)
COc1ccc(NC(=O)C2C3C=CC(C3)C2C(=O)NCc2ccccn2)c(OC)c1 (stereo not drawn) | 0.98%
COc1ccc(Cl)cc1NS(=O)(=O)c1cccc(C(=O)NCC2CCCO2)c1 (stereo not drawn) | -1.42%

From PubChem BioAssay AID1706 (The Scripps Research Institute Molecular Screening Center, 2009)
